According to PubChem BioAssay AID1851 (National Center for Advancing Translational Sciences (NCATS), 2009):
Out of some 16,000 compounds screened, about 5,100 (32%) were called active. Not shown: some 25% with an inconclusive outcome. This is one part of the list. Unmarked numbers belong to inactive results. Calls come from the whole dose curve; as a rule, active = well fitted curve in the direction sought with a large enough effect; inconclusive = small, poorly fitted or top-dose-only effect, or effect the other way; inactive = no such curve, though single readings can be large or run the other way.

What follows are compounds tested against Cytochrome P450 3A4 (Homo sapiens) (UniProt P08684) (assay: Cytochrome panel assay with activity outcomes). Conditions: recombinant CYP, pro-luciferin dealkylation, luminescence, p450-cyp3a4; series mostly up to 57.1 µM; activity, negative = inhibition: at the top concentration.
Sequence of Cytochrome P450 3A4 (Homo sapiens) (P08684 whole entry, looked up): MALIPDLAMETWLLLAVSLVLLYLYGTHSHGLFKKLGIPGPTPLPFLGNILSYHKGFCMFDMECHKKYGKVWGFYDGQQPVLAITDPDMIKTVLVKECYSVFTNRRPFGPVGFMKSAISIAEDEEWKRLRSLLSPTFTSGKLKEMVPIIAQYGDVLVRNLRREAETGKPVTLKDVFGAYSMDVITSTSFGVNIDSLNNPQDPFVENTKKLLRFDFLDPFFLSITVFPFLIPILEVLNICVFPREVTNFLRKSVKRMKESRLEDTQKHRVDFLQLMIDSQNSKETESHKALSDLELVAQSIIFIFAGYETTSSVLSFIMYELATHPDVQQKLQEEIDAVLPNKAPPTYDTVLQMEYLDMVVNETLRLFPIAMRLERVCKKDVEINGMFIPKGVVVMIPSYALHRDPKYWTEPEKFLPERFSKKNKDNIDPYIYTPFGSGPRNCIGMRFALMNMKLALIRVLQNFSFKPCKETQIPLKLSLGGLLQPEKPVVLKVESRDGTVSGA
% is set by controls: 0 for no effect and ±100 for the full control effect.

SMILES | activity, negative = inhibition | AC50
c1ccc(-c2nnc(SCCC3OCCCO3)o2)cc1 | -12.2% | 
O=C(CCc1ccccc1)NNC(=O)C1CCCCC1 | -0.205% [at 2.29 µM] | 
COc1cc2nc(SCc3ccc(Cl)cc3Cl)n(Cc3cccs3)c(=N)c2cc1OC |  | 2 µM (active)
O=C(c1ccncc1)N1CCC2(CC1)CCN(c1ccccn1)CC2 | -20.5% | 
Cn1c(=O)c(-c2ccc(Cl)cc2)nc2cnc(OCc3ccccc3)nc21 | 19.1% | 
c1ccc(-c2nc3ccccn3c2NCc2ccc3c(c2)OCO3)cc1 |  | 0.501 µM (active)
Cc1ccc(C(=O)C(OC(=O)CNS(=O)(=O)c2ccccc2)c2ccccc2)cc1 (stereo not drawn) |  | 14.1 µM (active)
COc1ccccc1CNc1ncnc2ccc(-c3ccccc3CN(C)C)cc12 |  | 12.6 µM (active)
CCNc1ncc2nc(-c3ccc(Cl)cc3)c(=O)n(C)c2n1 | -10.1% | 
CN(C)S(=O)(=O)Oc1ccc(Cl)cc1C(=O)Nc1cccc(C(F)(F)F)c1 |  | 12.6 µM (active)
Cc1nc2c(n1C1CCCCC1)C(=O)c1ccccc1C2=O |  | 14.1 µM (active)
CN(C)c1ncc2nc(CCc3ccccc3)c(=O)n(-c3ccccc3)c2n1 |  | 6.31 µM (active)
C=C(C)C1CC=C(C)/C(=N/NC(=O)c2ccc(NC(=O)c3cccc(C)c3)cc2)C1 (stereo not drawn) |  | 12.6 µM (active)
CC1(C)OC(=O)N(Cc2ccco2)C1(C)O (stereo not drawn) | -11.6% | 
O=C(COc1ccc([N+](=O)[O-])cc1)NN=C1CCCC1 |  | 25.1 µM (active)
O=C(CN1C(=O)C2C3C=CC(C3)C2C1=O)Nc1ccc(C(=O)O)cc1 (stereo not drawn) | -10.2% | 
CC(=O)c1cc(C#N)c(Oc2ccc(F)cc2)nc1C | -27.3% | 
Cc1cc(C(=O)OCC(=O)NCCCN2CCCC2=O)c2ccccc2n1 | -5.65% [at 2.29 µM] | 
N#C/C(=C\Nc1ccccn1)C(=O)C1CC1 | -9.43% [at 11.4 µM] | 
O=C(c1ccco1)N1CCC[C@@]2(CCN(c3ccncc3)C2)C1 |  | 1.26 µM (active)
COCCNc1nc(-c2cccc(NS(C)(=O)=O)c2)nc2ccccc12 |  | 12.6 µM (active)
Cc1ccc(-c2c3c(nc4sc(C(N)=O)c(N)c24)CCC3)cc1 | 0.806% [at 2.29 µM] | 
O=C(N[C@@H](c1ccccc1)[C@@H]1C[C@H]1C(=O)NCc1ccccn1)OCc1ccccc1 |  | 6.31 µM (active)
